TrxR1 substrate: rat thioredoxin reductase 1 substrate activity | O89049 | purified TrxR1 substrate turnover, NADPH consumption readout | Potency, µM (highest dose often 114 µM), for inactives: at the top dose activity change, negative = substrate turnover | 390,000 tested, 0.01% active | AID 588456; further: on the % scale 0 is the no-effect control and ±100 the full control effect; nearly all actives have a fitted effect of over 50% in size
Target sequence (O89049 whole entry, looked up): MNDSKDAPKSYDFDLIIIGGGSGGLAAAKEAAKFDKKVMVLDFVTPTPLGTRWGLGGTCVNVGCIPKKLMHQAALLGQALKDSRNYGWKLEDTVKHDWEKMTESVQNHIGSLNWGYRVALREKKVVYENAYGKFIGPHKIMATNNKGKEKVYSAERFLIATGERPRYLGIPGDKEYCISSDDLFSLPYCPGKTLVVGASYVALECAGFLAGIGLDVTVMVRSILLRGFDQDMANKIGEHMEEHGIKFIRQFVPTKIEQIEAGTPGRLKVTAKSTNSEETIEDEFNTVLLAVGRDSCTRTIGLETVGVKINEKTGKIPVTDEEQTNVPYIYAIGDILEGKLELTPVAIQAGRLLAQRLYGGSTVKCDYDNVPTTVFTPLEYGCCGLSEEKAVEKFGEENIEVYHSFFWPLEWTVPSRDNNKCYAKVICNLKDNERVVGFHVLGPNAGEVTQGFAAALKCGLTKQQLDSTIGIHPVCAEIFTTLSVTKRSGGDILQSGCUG
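Rat TrxR1, dispensed at 90 nM, was prereduced with 400 uM NADPH (final) for 5 min at ~22 deg C, then incubated with compound 15 min before 400 uM selenite. A first-read NADPH fluorescence drop versus no-compound background flagged substrates.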
Mito fusion act: inhibitors of mitochondrial division or activators of mitochondrial fusion; S. cerevisiae fusion-defective mutant growth rescue, CellTiterGlo 48 h; Potency, µM (doses to about 46.1 µM), inactives show at the top dose growth rescue (activation), actives largely listed as activators; 320,000 tested, 0.23% active; AID 485298; further: % of control where 0% means no effect; nearly all actives have a fitted effect of over 45% in size
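S. cerevisiae fusion-defective temperature-sensitive mutants (e.g. fzo1-1, mgm1-5) grown 48 h at 37C in YPEG (ethanol/glycerol non-fermentable) medium with 23 nl compound per well; growth rescue read as CellTiterGlo luminescence.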
IDH1 R132H inh: inhibitors of human mutant IDH1 R132H | IDH1-R132H enzyme, NADPH consumption, diaphorase/resazurin fluorescence | Potency, µM (series often up to 76.6 µM), inactives show at the highest dose activity change, negative = inhibition, usual class: inhibitors | 390,000 tested, 0.093% active | AID 602179 | O75874; further: on the % scale 0 is the no-effect control and ±100 the full control effect; nearly all actives have a fitted effect of over 65% in size
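IDH1-R132H (0.5 ug/mL dispensed) in pH 7.5 Tris buffer was preincubated 30 min with compound, then given a substrate mix of 0.016 mM NADPH and 2 mM alpha-KG for 80 min at room temperature; remaining NADPH was read by diaphorase/resazurin fluorescence.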
Nrf2 inh: blocks Nrf2 signaling | A549 ARE-Fluc reporter, luciferase luminescence, 18-24 h | Potency, µM (highest dose often 46 µM), inactives show at the top dose activity change, negative = inhibition, most hits filed as inhibitors | 360,000 tested, 2.1% active; further: on the % scale 0 is the no-effect control and ±100 the full control effect; nearly all actives have a fitted effect of over 60% in size
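Quantitative HTS in A549 cells stably bearing an antioxidant response element-firefly luciferase construct. Inhibition of Nrf2-driven transcription was scored by luminescence after 18-24 h of compound exposure at 37 °C.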
TrxR1 inh: rat TrxR1 inhibition | recombinant rTrxR1, NADPH fluorescence consumption, selenite substrate | AID 588453 | 390,000 tested, 1% active | Potency, µM (series often up to 114 µM), inactives show at the highest dose activity change, negative = inhibition, hits mostly inhibitors | O89049; further: on the % scale 0 is the no-effect control and ±100 the full control effect; nearly all actives have a fitted effect of over 65% in size
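Rat TrxR1 (90 nM in the dispensed reagent) was pre-reduced with 400 uM NADPH for 5 min at room temperature, then incubated with compound for 15 min. After 400 uM selenite was added, NADPH fluorescence (Ex 340/Em 450 nm) was followed for 8 min.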
A549 viability: A549 cytotoxicity, counter-screen for Nrf2 inhibitors; Potency, µM (doses to about 46 µM), without a hit: at the top dose activity change, negative = cytotoxicity, usual class: inhibitors; A549 ARE-Fluc cells, CellTiter-Fluor viability, 18-24 h; AID 504648; 390,000 tested, 0.16% active; further: on the % scale 0 is the no-effect control and ±100 the full control effect
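A549 ARE_Fluc cells in 5% FBS OPTI-MEM were exposed to compounds in concentration-response for 18-24 h at 37 deg C. Viability was read by CellTiter-Fluor fluorescence (Ex 405/Em 525) after 30 min, before the luciferase read.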
Numbers without * were called inactive; ! = a repeat was not active; [ ] = another dose, or the depositor's remark. Sampled rows, rich in hits. Any-hit rate of the full collection: about 3.1%. The call rests on the fitted dose curve; in most records, active means well fitted curve in the direction sought with a large enough effect; inconclusive means small, poorly fitted or top-dose-only effect, or another doubt; inactive means no such curve, though single readings can be large; an effect the other way counts as inactive or inconclusive. Potency means the concentration at half of the fitted maximal effect.

Screening COc1cc2c(cc1NC(=O)c1cccc([N+](=O)[O-])c1)oc1ccccc12 returned TrxR1 substrate 4.5%[57.1 µM], Mito fusion act 1.1%, IDH1 R132H inh -2.9%, Nrf2 inh 16.4µM*, TrxR1 inh 7.6%[57.1 µM] and A549 viability 18.4µM*.
For CCN(CC)S(=O)(=O)c1ccc(/C=C/C(=O)Nc2ccc(F)cc2F)cc1 the results were TrxR1 substrate -7.7%, Mito fusion act 0.4%, IDH1 R132H inh -4.6%, Nrf2 inh inconclusive, TrxR1 inh 23.6% and A549 viability -3.0%.
Screening Cc1ccc(NC(=O)C2CCCN(S(=O)(=O)c3ccc4c(c3)oc(=O)n4C)C2)cc1Cl (centres undefined) returned TrxR1 substrate -5.9%, IDH1 R132H inh -7.6%, Nrf2 inh -3.7%, TrxR1 inh 7.1% and A549 viability 12.2%.
COC(=O)c1cc2oc(C)cc2n1Cc1c(C)cc(C)cc1C was read as TrxR1 substrate 24.3%, IDH1 R132H inh 4.7%, Nrf2 inh 12.1%, TrxR1 inh 48.6% and A549 viability -6.7%.
`COc1ccc2cc(C3CC(c4ccco4)=NN3S(C)(=O)=O)c(Cl)nc2c1` (centres undefined) gave TrxR1 substrate 0.8%, Mito fusion act -0.2%, IDH1 R132H inh 0.0%, Nrf2 inh -2.1%, TrxR1 inh 50.1µM* and A549 viability 0.4%.
`CCCC(c1nnnn1C1CCCC1)N1CCN(c2ccccc2F)CC1` (centres undefined) gave TrxR1 substrate -4.3%[57.1 µM], Mito fusion act 8.91µM*, IDH1 R132H inh 2.7%, Nrf2 inh -6.6%, TrxR1 inh 12.5%[57.1 µM] and A549 viability 0.1%.
Screening COc1cccc(CNC(=O)c2cc3c(C)nc4ccccc4c3o2)c1 returned TrxR1 substrate 1.6%[57.1 µM], Mito fusion act 7.2%, IDH1 R132H inh 10.2%, Nrf2 inh -92.0%, TrxR1 inh 5.3%[57.1 µM] and A549 viability -23.1%.
For COc1cc(C(=O)NC2CCCc3c2cnn3-c2ccccc2F)cc(OC)c1OC (centres undefined) the results were TrxR1 substrate -1.7%, Mito fusion act -2.8%, IDH1 R132H inh 11.6%, Nrf2 inh 6.51µM*, TrxR1 inh 16.5% and A549 viability -13.8%.
Screening CCn1cnc2c(Nc3ccc(Cc4cccnc4)cc3)nc(C#N)nc21 returned Nrf2 inh inconclusive and A549 viability -14.4%.
CCc1ccc(S(=O)(=O)/N=C2\C=C(Nc3ccc(O)cc3)C(=O)c3ccccc32)cc1 was read as TrxR1 substrate -11.1%, Mito fusion act -38.2%, IDH1 R132H inh 12.3%, Nrf2 inh 8.2µM*, TrxR1 inh -18.8% and A549 viability 11.6µM*.
`CC(=O)NC(c1ccc(C)cc1)c1cc([N+](=O)[O-])c2cccnc2c1O` (centres undefined) gave TrxR1 substrate -2.7%[57.1 µM], Mito fusion act 21.2%, IDH1 R132H inh -16.3%, Nrf2 inh 11.6µM*, TrxR1 inh -1.5%[57.1 µM] and A549 viability inconclusive.
For CC(C)Cc1nnc(NC(=O)CCC(=O)N2CCN(c3ccc(Cl)cc3)CC2)s1 the results were TrxR1 substrate -7.3%, Mito fusion act -3.7%, IDH1 R132H inh -4.5%, Nrf2 inh 18.4µM*, TrxR1 inh -12.5% and A549 viability -7.6%.
`CC(=O)Nc1ccc(C(=O)Nc2nc(-c3ccccn3)cs2)cc1` gave TrxR1 substrate -4.0%, Mito fusion act 0.9%, IDH1 R132H inh 4.4%, Nrf2 inh -1.5%, TrxR1 inh 50.1µM* and A549 viability 4.7%.
`O=c1cc(N2CCNCC2)nc2sc(-c3ccncc3)nn12` gave Nrf2 inh 16.3% and A549 viability -2.0%.
Screening CCc1cc2c(s1)c1cnn(Cc3ccccc3F)c(=O)c1n2C returned Nrf2 inh inconclusive and A549 viability 9.3%.

From PubChem
